Experiment [1] deals with Human papillomavirus type 1a protein E7 (residues 44-93). The experiment in a line: HPV1a E7 fragment binders on microarrays, primary screen, biochemical, small-molecule microarray, residues 44-93, 635 nm fluorescence (AID 1108).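 Also: E7 fragment applied at 1 µg/mL in TBST for 1 h at 4 C; score combines spot fluorescence with its signal to noise ratio.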 The following applies: small-molecule microarray binding, fluorescence 635 nm; higher = more signal.
The nature of experiment [2]: modulators of HCV replicon luciferase signal, primary screen, HCV replication inhibitor project, Huh7 cells, luciferase reporter (AID 1109).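 Also: huh7 hepatoma cells harbouring a luciferase neomycin HCV replicon reporter; luciferase luminescence as measure of HCV replicon replication; test concentration not given here.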 To be noted: 48 h, higher = more signal. On the technique in general: A replicon is a self-replicating genome or part of one, used to study replication in cells.
Experiment [3] concerns the target Left-right determination factor 2 (Homo sapiens) (UniProt O00292). The experiment in a line: LEFTY2 binders on small-molecule microarrays, primary screen, biochemical, small-molecule microarray, 635 nm fluorescence scan (AID 1110). To be noted: LEFTY2 binding, higher = more signal.
Experiment [4] has as its target Calmodulin-1 (Homo sapiens) (UniProt P0DP23). The experiment can be described thus: CALM1 binders on microarrays, EGTA buffer, profiling panel, biochemical, small-molecule microarray, Cy5-labelled CALM1 (AID 1111).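 Also: labelled calmodulin applied in Tris saline Tween buffer holding calcium plus EGTA and DTT.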 The following applies: Cy5-CALM1 binding fluorescence, higher = more signal.
The target is the same in experiment [5]. The experiment can be described thus: calcium-bound CALM1 binders on microarrays, profiling panel, artefact control for SMM control-protein annotation, biochemical, small-molecule microarray, Cy5-labelled CALM1, plus calcium (AID 1112).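 Also: score merges spot fluorescence with signal to noise from triplicate slides.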 The following applies: Cy5-CALM1 binding fluorescence, higher = more signal.
The nature of experiment [6]: small-molecule microarray binders of probe aWnt5a, primary screen, biochemical, biotinylated probe, 635/667 nm fluorescence (AID 1113).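 Also: score merges 667 nm fluorescence intensity with signal-to-noise per printed feature.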 The following applies: higher = more signal.
The nature of experiment [7]: small-molecule microarray binders of probe aShh, primary screen, biochemical, biotinylated probe, 635/667 nm fluorescence (AID 1114).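 Also: probe is biotin-labelled aShh protein from a stem cell growth factor screen; measures binding of labelled protein to compounds printed on the slide; score merges feature fluorescence at 667 nm with signal-to-noise.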 To be noted: higher = more signal.
Experiment [8] is described as follows: small-molecule microarray binders of probe aNog, primary screen, biochemical, biotinylated probe, 635/667 nm fluorescence (AID 1115).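 Also: probe is biotinylated aNog protein used at 0.15 µg/mL for 1 h at 4 C; z-score combines 667 nm fluorescence of each spot with its signal to noise.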 The following applies: higher = more signal.
Experiment [9] deals with Torsin-1A-interacting protein 1 (Homo sapiens) (UniProt Q5JTV8). The experiment can be described thus: LAP1 binders from COS7 cell lysate, primary screen, small-molecule microarray, 635/667 nm fluorescence (AID 1116). To be noted: COS7-hLAP1 lysate binding, 635 nm fluorescence, higher = more signal.
The target of experiment [10] is Alpha-bungarotoxin (Bungarus multicinctus) (UniProt P60615). The experiment in a line: alpha-bungarotoxin binders on microarray, profiling panel, artefact control for SMM control protein annotation, biochemical, small-molecule microarray, Alexa647 label, 635/667 nm fluorescence (AID 1117). To be noted: alpha-BTX-A647 binding fluorescence, higher = more signal.
For experiment [11], the target named is Albumin (Bos taurus) (UniProt P02769). The experiment can be described thus: bovine serum albumin binders on microarray, profiling panel, artefact control for SMM control protein annotation, biochemical, small-molecule microarray, Alexa647 label, 635/667 nm fluorescence (AID 1118).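 Also: score merges 667 nm emission intensity and signal-to-noise per printed compound spot.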 The following applies: BSA-A647 binding, fluorescence 635 nm, higher = more signal.

Experiment [12] in a line: small-molecule microarray binders of probe aXIP, primary screen, biochemical, NeuroSMM set, 635/667 nm fluorescence (AID 1119).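 Also: probe is the protein aXip251-270 applied at 1 µg/mL to compound-printed slides; binding of probe to printed compounds measured as 667 nm fluorescence plus signal to noise.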 The following applies: higher = more signal, called active from +8 up or from −8 down.
A short description of experiment [13]: small-molecule binders of probe aNOTCH3, primary screen, biochemical, small-molecule microarray, 635/667 nm fluorescence (AID 1120).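 Also: probe is a biotin-tagged antibody raised against NOTCH3 rather than NOTCH3 protein; score merges spot fluorescence near 667 nm with spot signal to noise.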 The following applies: higher = more signal.
Experiment [14] can be described thus: small-molecule binders of probe aNOTCH2, primary screen, biochemical, small-molecule microarray, 635/667 nm fluorescence (AID 1121).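 Also: score merges feature fluorescence read at 667 nm with its signal to noise.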 To be noted: higher = more signal.
In experiment [15] the target is Carbonic anhydrase 2 (Homo sapiens) (UniProt P00918). The experiment in a line: CAII small-molecule binders, profiling panel, biochemical, small-molecule microarray, Alexa647-labelled CAII (AID 1122). To be noted: CAII-A647 binding fluorescence, higher = more signal.
Experiment [16] is described as follows: COS7 lysate on small-molecule microarray, probe aHis, 635 nm (AID 1123).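 Also: z-score combines 667nm fluorescence intensity with signal-to-noise per printed compound spot.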 To be noted: COS7 cell lysate, fluorescence, higher = more signal.
The nature of experiment [17]: compound binding in COS7 lysate, probe aLAP1, primary screen, cell lysate, small-molecule microarray (AID 1124).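 Also: lysate comes from COS7 cells expressing LAP1 and is applied at 0.3 µg/mL; score merges spot fluorescence near 667 nm with signal-to-noise over triplicate slides.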 The following applies: probe aLAP1, fluorescence, higher = more signal.
Experiment [18] deals with Sam68 (KHDRBS1). The experiment can be described thus: Sam68 small-molecule binders, primary screen, biochemical, small-molecule microarray, 635 nm fluorescence (AID 1125).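 Also: score merges 667 nm channel intensity with signal to noise over triplicate slides.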 The following applies: small-molecule microarray binding, higher = more signal.
For experiment [19], the system named is Chordin-like protein 2 (CHRDL2). The experiment in a line: CHRDL2 small-molecule binders, primary screen, biochemical, small-molecule microarray, 635 nm fluorescence (AID 1126).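 Also: printed compound slides probed with Chrdl2 protein at 4 µg/mL for 1 h at 4 C; score merges 667 nm emission intensity with signal to noise over three replicate slides.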 The following applies: small-molecule microarray binding, fluorescence 635 nm; higher = more signal.
The target of experiment [20] is Concanavalin-A (Canavalia ensiformis) (UniProt P02866). The experiment in a line: ConA small-molecule binders, primary screen, artefact control for SMM control protein annotation, biochemical, small-molecule microarray, Alexa647 label, 635 nm (AID 1127).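 Also: z combines 667 nm emission intensity with signal-to-noise across three replicate slides.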 The following applies: ConA-A647 binding fluorescence, higher = more signal.

Calls of active or inactive are those of the source.

Torsin-1A-interacting protein 1 (Homo sapiens), sequence (Q5JTV8 whole entry, looked up): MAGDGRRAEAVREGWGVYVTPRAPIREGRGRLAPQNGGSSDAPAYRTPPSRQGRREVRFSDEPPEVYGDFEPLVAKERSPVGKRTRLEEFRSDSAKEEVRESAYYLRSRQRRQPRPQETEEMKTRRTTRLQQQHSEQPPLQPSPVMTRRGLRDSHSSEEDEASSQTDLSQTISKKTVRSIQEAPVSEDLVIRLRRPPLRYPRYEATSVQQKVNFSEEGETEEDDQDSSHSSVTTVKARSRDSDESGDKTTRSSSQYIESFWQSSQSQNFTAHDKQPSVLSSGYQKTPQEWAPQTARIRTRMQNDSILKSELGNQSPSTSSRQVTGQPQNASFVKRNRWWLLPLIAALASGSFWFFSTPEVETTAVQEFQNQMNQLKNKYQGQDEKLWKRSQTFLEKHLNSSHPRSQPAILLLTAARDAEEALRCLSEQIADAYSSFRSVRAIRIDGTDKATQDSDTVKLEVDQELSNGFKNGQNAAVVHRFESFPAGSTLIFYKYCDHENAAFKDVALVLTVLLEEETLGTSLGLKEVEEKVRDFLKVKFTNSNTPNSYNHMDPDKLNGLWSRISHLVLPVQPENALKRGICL
Concanavalin-A (Canavalia ensiformis), sequence (P02866 whole entry, looked up): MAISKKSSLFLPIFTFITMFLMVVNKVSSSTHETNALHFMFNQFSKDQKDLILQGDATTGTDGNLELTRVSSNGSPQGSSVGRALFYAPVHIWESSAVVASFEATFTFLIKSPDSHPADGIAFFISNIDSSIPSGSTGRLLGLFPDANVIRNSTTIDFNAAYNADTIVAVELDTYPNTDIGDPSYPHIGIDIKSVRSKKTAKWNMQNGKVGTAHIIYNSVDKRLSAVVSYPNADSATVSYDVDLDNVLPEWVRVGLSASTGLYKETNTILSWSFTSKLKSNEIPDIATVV
Albumin (Bos taurus), sequence (P02769 whole entry, looked up): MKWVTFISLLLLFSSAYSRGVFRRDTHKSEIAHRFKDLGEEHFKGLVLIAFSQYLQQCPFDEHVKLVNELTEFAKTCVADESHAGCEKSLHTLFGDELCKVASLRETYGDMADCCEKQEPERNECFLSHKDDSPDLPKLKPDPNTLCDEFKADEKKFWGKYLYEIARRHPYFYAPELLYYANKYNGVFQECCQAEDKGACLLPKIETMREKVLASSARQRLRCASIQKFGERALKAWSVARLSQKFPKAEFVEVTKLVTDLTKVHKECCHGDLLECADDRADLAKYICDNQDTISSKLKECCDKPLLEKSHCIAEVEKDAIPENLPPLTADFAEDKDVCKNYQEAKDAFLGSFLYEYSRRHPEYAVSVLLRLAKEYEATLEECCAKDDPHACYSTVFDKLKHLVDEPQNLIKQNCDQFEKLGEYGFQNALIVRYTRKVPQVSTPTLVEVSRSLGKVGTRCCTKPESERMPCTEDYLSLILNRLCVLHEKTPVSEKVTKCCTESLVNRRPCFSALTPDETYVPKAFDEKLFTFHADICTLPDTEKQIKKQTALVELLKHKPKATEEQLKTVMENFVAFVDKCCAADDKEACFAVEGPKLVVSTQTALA
Left-right determination factor 2 (Homo sapiens), sequence (O00292 whole entry, looked up): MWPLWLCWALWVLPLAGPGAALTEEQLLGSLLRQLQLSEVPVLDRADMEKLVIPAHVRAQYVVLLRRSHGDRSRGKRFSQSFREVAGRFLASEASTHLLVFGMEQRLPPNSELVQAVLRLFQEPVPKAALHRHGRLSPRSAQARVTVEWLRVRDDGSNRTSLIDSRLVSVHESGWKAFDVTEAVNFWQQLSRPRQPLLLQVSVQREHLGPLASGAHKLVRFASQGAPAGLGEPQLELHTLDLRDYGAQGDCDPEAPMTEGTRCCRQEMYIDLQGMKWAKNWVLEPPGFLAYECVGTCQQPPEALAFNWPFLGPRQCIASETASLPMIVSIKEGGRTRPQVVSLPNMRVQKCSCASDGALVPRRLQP
Alpha-bungarotoxin (Bungarus multicinctus), sequence (P60615 whole entry, looked up): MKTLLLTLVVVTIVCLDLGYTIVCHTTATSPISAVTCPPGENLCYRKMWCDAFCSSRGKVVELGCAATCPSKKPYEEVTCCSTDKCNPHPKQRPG

With `Cc1ccc(S[C@]2(C(=O)NCCN3CCOCC3)CC(=O)N(C3Cc4ccccc4C3)[C@@H]2c2ccc(CO)cc2)cc1`, the composite z-score in experiment [1] is 1.36; in [3], -1.59; in experiment [4], -0.482; in experiment [5], -0.399; in experiment [6], -0.0425; in experiment [7], -0.181. Besides, the composite z-score is 0.775 in [8]; 0.143 in experiment [9]; 0.0451 in experiment [10]; 0.0022 in experiment [11]; -0.159 in experiment [13]; -0.0745 in experiment [14]. The composite z-score is 0.66 in [15]; 2.08 in experiment [16]; 0.0297 in experiment [17]; 0.151 in experiment [18]; -0.373 in [19]; 0.152 in [20]. This molecule also gave a z-score in experiment [2] of -1.56. The composite Z-score in experiment [12] is 0.39 (inactive).

Turning to `Cc1ccc(F)cc1S(=O)(=O)N[C@@H]1CCN(C(=O)c2ccc(OC(C)C)cc2)C1`, the composite z-score in experiment [1] was 0.801; in experiment [3], 1.08; in experiment [4], 0.237; in experiment [5], -0.603; in experiment [6] it was -0.032; in [7], 0.0121. The composite z-score in [8] was -0.425; in experiment [9], 0.521; in [10] it was 0.247; in [11] it was 0.0765; in experiment [13] it was 0.116; in experiment [14], -0.184. Also, the composite z-score was -0.0494 in [15]; 0.644 in [16]; 0.194 in experiment [17]; 1.13 in experiment [18]; 0.686 in experiment [19]; 0.0897 in experiment [20]. Moreover, the z-score in experiment [2] was -0.0287. The composite Z-score in [12] was -0.107 (inactive).

Regarding `NC(=O)NCC#Cc1ccc2c(c1)[C@]1(C(=O)N2)[C@H](c2ccc(O)cc2)N2[C@H](c3ccccc3)[C@H](c3ccccc3)OC(=O)[C@H]2[C@@H]1C(N)=O`, the composite z-score in experiment [1] was -0.366; in experiment [3] it was -0.749; in experiment [4], -0.571; in experiment [5] it was 0.261; in experiment [6] it was -0.185; in [7], 0.0469. Besides, the composite z-score in [8] is 0.218; in [9] it was -0.757; in experiment [10], 0.387; in [11], -0.624; in [13], -0.279; in experiment [14], 0.104. Further, the composite z-score is 0.263 in experiment [15]; 0.409 in experiment [16]; -0.0995 in experiment [17]; -0.144 in [18]; -0.162 in [19]; -0.608 in experiment [20]. This molecule also displayed a z-score in experiment [2] of 0.114. Further, the composite Z-score in experiment [12] is 0.251 (inactive).

Take `COc1cccc(C[C@H]2C[C@@H](CO[Si](C(C)C)(C(C)C)C(C)C)N3C(=O)[C@]4(C(C)=O)O[C@]23[C@H]2C(=O)N(C)C(=O)[C@H]24)c1`: the composite z-score was 1.01 in experiment [1]; 0.717 in [3]; 0.293 in experiment [4]; -0.23 in experiment [5]; -0.0721 in [6]; 0.138 in [7]. Also, the composite z-score is -0.158 in experiment [8]; 0.102 in experiment [9]; 0.866 in experiment [10]; 0.614 in experiment [11]; -0.0647 in experiment [13]; -0.148 in experiment [14]. The composite z-score in experiment [15] is -0.0064; in [16], 0.0217; in experiment [17], -0.274; in experiment [18] it was 1.14; in experiment [19], 0.403; in experiment [20] it was 0.98. Moreover, the z-score in experiment [2] was -3.15. The composite Z-score in experiment [12] is -0.12 (inactive).

With `Cc1ccc(-c2cccc(=O)o2)cc1`, the composite z-score in experiment [1] was -1.01; in [3] it was 0.418; in [4] it was -1.18; in experiment [5], -0.802; in experiment [6], -0.145; in experiment [7] it was -0.138. Moreover, the composite z-score in [8] is 0.11; in [9], -0.101; in experiment [10] it was -0.391; in experiment [11] it was -0.682; in experiment [13], -0.15; in experiment [14] it was -0.108. In addition, the composite z-score in experiment [15] is -0.501; in experiment [16] it was 0.0688; in experiment [17], 0.258; in experiment [18], -1.39; in [19] it was 0.183; in experiment [20] it was -0.413. In experiment [2], this molecule showed a z-score of 0.488. In [12], the composite Z-score is -1.14 (inactive).

As for `COc1ccc([Si](C)(C)[C@@H]2[C@@H](CCO)O[C@]3(C(=O)N(Cc4ccccc4)c4ccc(N5C(=O)COc6ccccc65)cc43)[C@H]2C)cc1`, the composite z-score in [1] was 1.23; in experiment [3] it was 0.0529; in experiment [4], 0.953; in experiment [5], 0.838; in [6], -0.129; in experiment [7], -0.0626. Besides, the composite z-score is -0.194 in experiment [8]; 0.462 in experiment [9]; 0.31 in experiment [10]; 0.187 in experiment [11]; -0.0077 in experiment [13]; -0.0731 in experiment [14]. Moreover, the composite z-score in experiment [15] was 0.426; in experiment [16], 0.841; in experiment [17], 0.719; in experiment [18], 0.929; in experiment [19], -0.237; in experiment [20], 0.822. The same molecule yielded a z-score in experiment [2] of -4.11. The composite Z-score in experiment [12] is 0.685 (inactive).

These data come from PubChem BioAssay.
